Among the data in PubChem BioAssay are cytotoxicity, inhibition and activity values, retold here.

A short description of assay [1]: cytotoxicity in PPC-1 cells, confirmation, cytotoxicity control for TRAIL apoptosis potentiator project, cell-based, ATP content luminescence (AID 1447).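 Also: 0% = DMSO-treated cells and 100% = wells holding medium but no cells.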 The conditions noted are these: PPC-1 viability, ATPlite luminescence, overnight; at 5 µM; stronger effect = higher value. In general terms: In ATP-based viability assays light output follows the ATP content of the culture.

Assay [2] can be described thus: PMA/ionomycin-induced NF-kB reporter inhibitors, Jurkat retest, confirmation, T-cell NF-kB inhibitor project, cell-based, luminescence, single concentration (AID 435020;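 active = inhibition reaching about 45% at 4 µM in either replicate, limit read from the data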;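 also: plate controls were PMA/ionomycin stimulated DMSO wells for no effect and unstimulated DMSO wells for full effect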). The conditions noted are these: Jurkat NF-kB luciferase, 16 h, at 4 µM, stronger effect = higher value.
The target in assay [3] is Sentrin-specific protease 8 (Homo sapiens) (UniProt Q96LD8). Put plainly: SENP8 protease inhibitors, retest, confirmation, biochemical, luminescence, single concentration (AID 488912;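 active = mean inhibition across replicates above about 50%, limit read from the data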). The conditions noted are these: Recombinant SENP8, Z-RLRGG-aminoluciferin luminescence, 60 min; at 12.5 µM; stronger effect = higher value.
Assay [4] addresses Sentrin-specific protease 6 (Homo sapiens) (UniProt Q9GZR1). The assay can be described thus: SENP6 protease inhibitors, confirmation, biochemical, luminescence, single concentration (AID 488915;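 active = mean inhibition above about 50% in the one-dose retest, limit read from the data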). The conditions noted are these: recombinant SENP6, Z-RLRGG-aminoluciferin luminescence; at 12.5 µM; stronger effect = higher value.
For assay [5], the target named is Sentrin-specific protease 7 (Homo sapiens) (UniProt Q9BQF6). The assay can be described thus: SENP7 protease inhibitors, retest, confirmation, biochemical, luminescence, single concentration (AID 488917;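 active = mean inhibition above about 50% in the one-dose retest, limit read from the data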). The conditions noted are these: recombinant SENP7, Z-RLRGG-aminoluciferin luminescence, 40 min; at 12.5 µM; stronger effect = higher value.
The next assay concerns the target Caspase-3 (Homo sapiens) (UniProt P42574). The assay can be described thus: caspase-3 protease inhibitors, confirmation, selectivity assay for SENP inhibitor project, biochemical, single concentration (AID 488918;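 active = mean inhibition above about 50%, limit read from the data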;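 also: plate controls were enzyme with DMSO for no effect and wells without caspase-3 for full effect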). The conditions noted are these: purified caspase-3, Z-DEVD-aminoluciferin luminescence, 60 min; at 12.5 µM; stronger effect = higher value.
Assay [6] is described as follows: luciferase luminescence interference by compounds, confirmation, artefact control for SENP inhibitor project, biochemical, single concentration, SENP8 reaction pre-completed (AID 488919;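 active = mean inhibition above about 50% when retested at one dose, limit read from the data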;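 also: plate controls were DMSO wells with completed reaction for no effect and substrate without enzyme for full effect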). The conditions noted are these: Pre-incubated SENP8/Z-RLRGG-aminoluciferin, at 12.5 µM, stronger effect = higher value.
A short description of assay [7]: Peg3 promoter reporter inhibitors, retest, confirmation, cell-based, HeLa, luciferase reporter, single concentration (AID 602417;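 active = at 20 µM dose, 40% or more inhibition averaged across four replicates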). The conditions noted are these: HeLa PEG-Prom luciferase reporter, luminescence, overnight; at 20 µM; stronger effect = higher value. A general note: A reporter such as luciferase makes a cellular process visible.
Assay [8] can be described thus: HIF-2a reporter inhibitor retest, confirmation, luminescence, 786-0 RCC cells (AID 651580;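 active = mean inhibition across four replicates of at least 40 percent at the single tested concentration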). The conditions noted are these: HIF-2a luciferase reporter luminescence, overnight, at 18.8 µM, stronger effect = higher value.
The nature of assay [9]: HIF-1a luciferase reporter signal reduction – MiaPaCa-2 cells, single concentration, counter-screen for HIF-2a inhibitor project, confirmation (AID 651589;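 active = mean inhibition of the reporter signal across four replicates at the single tested dose of 50% or more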). The conditions noted are these: MiaPaCa-2 HIF-1a luciferase reporter, desferoxamine, overnight; at 18.8 µM; stronger effect = higher value.
Assay [10] addresses PEG-3 (UniProt Q6IN02). The assay can be described thus: Peg3 promoter luciferase inhibitors, potency, dose response, cell-based, HeLa, CREF/GAPDH counter-screen panel (AID 624167). The conditions noted are these: CREF/GAPDH counter-screens; HeLa PEG-Prom luciferase reporter, overnight, run 1, dose range 1, at 100 µM (top of the series) unless noted.
Assay [11] addresses PEG-3 (UniProt Q6IN02). The assay is described as above. The conditions noted are these: CREF/GAPDH counter-screens; HeLa PEG-Prom luciferase reporter, overnight, run 2, dose range 1, at 100 µM (top of the series) unless noted. (In general: Counterscreens check selectivity or assay interference.)
In assay [12] the test system is Rat fibroblasts (CREF). The assay is described as above. The conditions noted are these: CREF/GAPDH counter-screens; run 1, dose range 1, at 100 µM (top of the series).
The test system of assay [13] is Rat fibroblasts (CREF). The description is as above. The conditions noted are these: CREF/GAPDH counter-screens; run 2, dose range 1, at 100 µM (top of the series).
The target of assay [14] is Tumor necrosis factor receptor superfamily member 10B (Homo sapiens) (UniProt O14763). The assay can be described thus: caspase-8 TRAIL sensitization, hit retest, confirmation, cell-based, NB7+caspase-8, with/without TRAIL, luminescence panel (AID 651596; in the data active = activity above about 50%). The conditions noted are these: NB7 neuroblastoma + caspase-8, TRAIL sensitization, luminescence viability, with TRAIL, mean of runs, at 10 µM, stronger effect = higher value.

Experiment in assay [15]: as above
The conditions noted are these: NB7 neuroblastoma + caspase-8, without TRAIL, luminescence viability, without TRAIL, mean of runs, at 10 µM.

The nature of assay [16]: inhibition of Brca1/Bard1 split-luciferase complementation, confirmation, counter-screen for Mdm2/MdmX interaction inhibitor project, luminescence, single concentration (AID 504668; call rule not given here). The conditions noted are these: Brca1/Bard1 bimolecular luciferase complementation counterscreen, at 8 µM, stronger effect = higher value.

Some of the results follow. Calls of active or inactive are those of the source.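 The calls were made as follows, unless noted: active = reconfirmed compounds whose average cytotoxicity reaches 50% or more; inactive = the rest.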

Sentrin-specific protease 6 (Homo sapiens), sequence (Q9GZR1 628-1112 limits assumed): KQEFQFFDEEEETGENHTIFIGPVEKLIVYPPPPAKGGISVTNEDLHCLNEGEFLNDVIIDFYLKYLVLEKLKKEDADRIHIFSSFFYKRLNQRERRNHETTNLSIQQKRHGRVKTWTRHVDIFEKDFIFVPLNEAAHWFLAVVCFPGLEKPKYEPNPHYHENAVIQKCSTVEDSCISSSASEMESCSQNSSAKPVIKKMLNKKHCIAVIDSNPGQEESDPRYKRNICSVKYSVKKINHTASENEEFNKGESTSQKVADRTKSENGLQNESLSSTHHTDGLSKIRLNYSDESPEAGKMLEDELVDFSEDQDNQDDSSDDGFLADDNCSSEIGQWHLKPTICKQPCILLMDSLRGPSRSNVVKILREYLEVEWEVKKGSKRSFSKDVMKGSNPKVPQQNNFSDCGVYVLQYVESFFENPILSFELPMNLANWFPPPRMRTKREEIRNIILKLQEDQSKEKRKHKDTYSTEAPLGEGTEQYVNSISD
Sentrin-specific protease 8 (Homo sapiens), sequence (Q96LD8 whole entry, looked up): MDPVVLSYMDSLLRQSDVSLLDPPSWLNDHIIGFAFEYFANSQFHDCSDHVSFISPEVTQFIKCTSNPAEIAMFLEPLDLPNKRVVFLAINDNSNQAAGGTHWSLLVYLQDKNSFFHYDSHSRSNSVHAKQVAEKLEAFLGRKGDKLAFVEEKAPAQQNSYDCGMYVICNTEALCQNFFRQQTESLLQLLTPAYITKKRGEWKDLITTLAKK
Caspase-3 (Homo sapiens), sequence (P42574 28-227 limits assumed): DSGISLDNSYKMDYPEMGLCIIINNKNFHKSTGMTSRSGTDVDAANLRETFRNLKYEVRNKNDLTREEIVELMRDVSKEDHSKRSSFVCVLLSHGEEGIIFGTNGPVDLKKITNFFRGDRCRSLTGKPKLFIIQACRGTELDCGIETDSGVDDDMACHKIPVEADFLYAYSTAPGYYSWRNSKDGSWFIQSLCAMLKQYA
PEG-3, sequence (Q6IN02 whole entry, looked up): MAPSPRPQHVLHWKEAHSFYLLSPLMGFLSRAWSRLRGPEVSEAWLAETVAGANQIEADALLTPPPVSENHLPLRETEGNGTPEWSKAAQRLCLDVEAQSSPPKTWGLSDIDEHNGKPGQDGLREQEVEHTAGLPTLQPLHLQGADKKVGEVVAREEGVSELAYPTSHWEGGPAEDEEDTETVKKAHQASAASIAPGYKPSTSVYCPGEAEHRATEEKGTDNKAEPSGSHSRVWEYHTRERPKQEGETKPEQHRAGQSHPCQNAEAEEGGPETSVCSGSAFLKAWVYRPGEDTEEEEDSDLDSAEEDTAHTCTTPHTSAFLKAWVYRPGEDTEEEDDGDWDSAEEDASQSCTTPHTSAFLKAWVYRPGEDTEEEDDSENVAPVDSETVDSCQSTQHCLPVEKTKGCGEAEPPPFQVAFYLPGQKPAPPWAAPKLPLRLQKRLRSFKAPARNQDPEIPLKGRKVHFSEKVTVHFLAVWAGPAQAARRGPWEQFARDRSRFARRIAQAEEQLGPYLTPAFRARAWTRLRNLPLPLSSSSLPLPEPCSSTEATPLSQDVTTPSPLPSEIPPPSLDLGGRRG
Sentrin-specific protease 7 (Homo sapiens), sequence (Q9BQF6 706-1050 limits assumed): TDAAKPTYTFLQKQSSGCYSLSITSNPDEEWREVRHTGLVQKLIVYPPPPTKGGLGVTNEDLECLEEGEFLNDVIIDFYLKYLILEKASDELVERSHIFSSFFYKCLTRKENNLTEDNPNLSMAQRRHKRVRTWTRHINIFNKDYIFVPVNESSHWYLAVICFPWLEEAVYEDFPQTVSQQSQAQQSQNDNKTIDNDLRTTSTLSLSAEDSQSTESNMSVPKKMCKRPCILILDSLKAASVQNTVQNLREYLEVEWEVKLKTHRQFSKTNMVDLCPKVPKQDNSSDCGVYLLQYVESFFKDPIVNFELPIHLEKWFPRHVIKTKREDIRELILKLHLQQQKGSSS
Tumor necrosis factor receptor superfamily member 10B (Homo sapiens), sequence (O14763 whole entry, looked up): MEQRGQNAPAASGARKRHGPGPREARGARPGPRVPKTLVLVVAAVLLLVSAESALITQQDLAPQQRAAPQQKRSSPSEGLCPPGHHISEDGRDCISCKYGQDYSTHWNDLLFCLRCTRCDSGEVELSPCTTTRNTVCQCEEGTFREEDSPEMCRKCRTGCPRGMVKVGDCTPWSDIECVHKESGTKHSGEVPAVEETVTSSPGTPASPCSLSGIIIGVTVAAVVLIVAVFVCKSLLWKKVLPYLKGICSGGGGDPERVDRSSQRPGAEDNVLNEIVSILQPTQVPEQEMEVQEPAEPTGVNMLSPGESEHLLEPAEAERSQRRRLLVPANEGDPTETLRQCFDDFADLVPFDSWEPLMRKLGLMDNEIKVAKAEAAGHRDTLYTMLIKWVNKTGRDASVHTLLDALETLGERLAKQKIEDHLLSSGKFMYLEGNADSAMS

As for `Cn1c(=O)n(C)c2cc(S(=O)(=O)N3CCCc4ccccc43)ccc21`, in [1], the cytotoxicity was 14.1% (inactive).
For the molecule `COc1cccc(/C=C/C(=O)Nc2ccc3c(c2)OCCO3)c1`, the cytotoxicity in assay [1] is 48.7% (inactive).
For the molecule `COc1ccc(C2C(C#N)=C(/N=C/N3CCOCC3)OC3=C2C(=O)CC(C)(C)C3)cc1OC` (centres undefined), in assay [1], the cytotoxicity is 2.1% (inactive).
Still for that read-out and setting: next, `Cc1nc(-c2ccc(Cl)cc2)sc1C(=O)NN`: 57.2% (active); `COc1ccc(-c2cc(C(=O)NCc3ccco3)no2)cc1OC`: 17.4% (inactive).
Turning to `COc1cc(NS(=O)(=O)c2ccc(NC(C)=O)cc2)cc(OC)c1`, the cytotoxicity in assay [1] was -8.5% (inactive).
`CCCCCCCCn1c2c(c(=N)c3c1CCC3)CCCC2`: in assay [1], the cytotoxicity was 42.7% (inactive). Also, the inhibition (usually the relative decrease from the control value, in per cent) in assay [2] is 75.5% (active).
Take `O=C(Nc1ccn(Cc2ccccc2)n1)c1cccc(F)c1`: the cytotoxicity in [1] was 39.6% (inactive).
Turning to `CCOC(=O)C1C(=O)OC2(CCCC2)C1C(=O)OCC` (centres undefined), the cytotoxicity in assay [1] was -4.2% (inactive).
Turning to `CNC(=O)CSc1nnc(CCc2ccccc2)n1-c1ccccc1`, in [1], the cytotoxicity is 0.9% (inactive).
Consider `CCOc1cc(N2CCOCC2)c(OCC)cc1NC(=O)c1cc(C)nc2ccccc12`, for which, in [1], the cytotoxicity was -9.1% (inactive).
Consider `N/C(=N\OC(=O)c1ccc([N+](=O)[O-])cc1)c1ccccn1`, for which the cytotoxicity in assay [1] is 11.3% (inactive).
In the case of `O=C(O)CCCC(=O)Nc1ccccc1-n1ccnc1`, the cytotoxicity in assay [1] is -3.3% (inactive).
Turning to `COC(=O)c1nc(NC(=O)c2ccc(Cl)cc2)n[nH]1`, the cytotoxicity in assay [1] is 12.1% (inactive).
As to `COc1ccc(C(=O)/C=C/Nc2ccccn2)cc1`, in [1], the cytotoxicity is 76.8% (active). Moreover, the inhibition is -78.9% (inactive) in assay [2]; 97.4% (active) in assay [3]; 98% (active) in [4]; 102% (active) in [5]; 97% (active) with Caspase-3 (Homo sapiens); 96.4% (active) in assay [6]. In addition, the inhibition in [7] is 57.9% (active); in assay [8], 80.7% (active); in assay [9], 79.7% (active); with PEG-3 [10], 95.5%; with PEG-3 [11], 94.2%; in the assay with Rat fibroblasts (CREF) [12], 96.2%. Besides, the inhibition in the assay on Rat fibroblasts (CREF) [13] was determined as 96.7%. The activity in [14] was determined as 81.4%; in [15], 68.6%.
Take `CS(=O)(=O)N(CC(=O)N1CCOCC1)c1ccc2c3c(cccc13)CC2`: the cytotoxicity in [1] is -7.5% (inactive).
Still for that read-out and setting: as for `Cc1cc2c(=O)n(C)c(SCC(=O)c3cc4ccccc4o3)nc2s1`, the figure is -5.6% (inactive).
Consider `O=C(c1ccc(F)cc1)n1c(=S)nc2ccccn21`, for which the cytotoxicity in assay [1] is 81.2% (active). Also, the inhibition in [2] is -90.8% (inactive); in [3], 16.3% (inactive); in assay [4], 14.2% (inactive); in [5], 50.1% (active); with Caspase-3 (Homo sapiens) it was 19.5% (inactive); in [6] it was -9.8% (inactive).
For `CC(Nc1nc(N2CCCC2)nc2ccccc12)c1ccccc1` (centres undefined), in assay [1], the cytotoxicity is 8.3% (inactive).
For the molecule `Cc1ccc(NC(=O)CS(=O)CC(=O)N(c2ccccc2)C(C)C(=O)NC2CCCC2)cc1` (centres undefined), the cytotoxicity in assay [1] is 14.8% (inactive).
Consider `OCCNc1nc2ccccc2n1-c1ncnc2sc3c(c12)CCC3`, for which the cytotoxicity in assay [1] was -17.2% (inactive).
As to `CCOc1ccc(-c2ccc(SCC(=O)N3CCOCC3)nn2)cc1`, the cytotoxicity in assay [1] was 57.7% (active).
With `Cn1c(C(=O)NCCCN2CCN(c3cccc(Cl)c3)CC2)cc2c(=O)n(C)c3ccccc3c21`, in [1], the cytotoxicity was 15% (inactive).
For the molecule `CS(=O)(=O)N1CCN(C(=O)c2cc3ccccc3oc2=O)CC1`, in [1], the cytotoxicity was 9.4% (inactive).
Consider `COc1ccc(-c2cc(C(=O)n3cnc4ccccc43)c3ccccc3n2)cc1`, for which, in assay [1], the cytotoxicity is 33.1% (inactive).
As to `CCCC(=O)Nc1nnc(CC(=O)OCC)s1`, the cytotoxicity in assay [1] was -5.4% (inactive).
Turning to `O=C(O)c1ccc(N/N=C/c2cn(-c3ccccc3)nc2-c2cccs2)cc1`, in assay [1], the cytotoxicity was 85.2% (active). The inhibition in assay [2] is -14.3% (inactive). The activity in assay [14] came out at 77.9%; in assay [15], 73.7%.
As to `O=C(CSc1nnc(-c2ccc([N+](=O)[O-])cc2)o1)Nc1ccccn1`, the cytotoxicity in assay [1] is 57% (active).
`C=CCn1c(C)cc(C2=NNC(=NCC)SC2)c1C`: in assay [1], the cytotoxicity is 88% (active). Further, the inhibition in [2] is 67.5% (active); in assay [3], -3.3% (inactive); in [4] it was 1% (inactive); in [5] it was 8% (inactive); in the assay with Caspase-3 (Homo sapiens), 1.7% (inactive); in assay [6] it was -1% (inactive). The inhibition is 24.4% (active) in assay [16]; 95.2% (active) in [7]; 98.7% (active) in assay [8]; 104% (active) in assay [9]; 99.4% in the assay with PEG-3 [10]; 98.1% with PEG-3 [11]. Besides, the figures for the inhibition with Rat fibroblasts (CREF) [12] and in the assay with Rat fibroblasts (CREF) [13] were 98.4% and 98.1%, respectively. In addition, the activity in assay [14] is 93.8%; in assay [15] it was 90.7%.
Consider `O=C(Nc1cccc(O)c1)c1ccc(C(=O)c2ccccc2)o1`, for which, in [1], the cytotoxicity was 18.6% (inactive).
On the same count and under the same terms, next, `CNC(=O)COC(=O)c1cc(-c2ccc(OC)cc2)nc2ccccc12`: 36.3% (inactive).
`Clc1cccc(-c2nc3nc4ccccc4nc3n2Cc2ccco2)c1`: the cytotoxicity in assay [1] is -6% (inactive).
For `Cc1ccc(-n2nc3cc(C)c(NC(=O)c4cccnc4)cc3n2)cc1`, in [1], the cytotoxicity is 34.7% (inactive).
`CCOC(=O)c1c(C)[nH]c2c1-c1ccccc1C(=O)C2=O`: the cytotoxicity in assay [1] was 96.4% (active).
Consider `O=C(CN1C(=O)c2ccccc2S1(=O)=O)N1CCc2ccccc21`, for which the cytotoxicity in [1] was 46.8% (inactive). In addition, the inhibition was 34.6% (inactive) in [2], 94.3% (active) in assay [8] and 96% (active) in assay [9].
